# Assay results reported in the supplement of paper PMC12350171.
# Counter-ions that a name gives are not always drawn. A number with no mark means an inactive call.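 The calls were made as follows: active = AUC significantly below DMSO controls by Student t-fit with adjusted P under 0.01; inactive = not significantly reduced.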
# Tested on: Haemophilus parainfluenzae
# Assay: growth AUC normalised to DMSO control (fraction of control); higher = less growth inhibition, active = hit call of the paper
# Conditions: 20 µM
# Outline: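 Three biological replicates were carried out, with OD578 read hourly for 24 h. Before inoculation at a starting OD578 of 0.01, pathogens were passaged anaerobically twice; plates were pre-reduced mGAM containing 20 μM compound and 1% DMSO, sealed with breathable membranes, and the Haemophilus parainfluenzae medium carried added hemin and NAD. Area under each growth curve was calculated by the trapezoidal rule up to the exponential-to-stationary transition and normalised to DMSO controls on the same plate.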
row,Compound,growth AUC normalised to DMSO control
1,CCOC(=O)[C@H](CCc1ccccc1)N[C@@H](C)C(=O)N1Cc2ccccc2C[C@H]1C(=O)O [Quinapril hydrochloride],0.952
2,Cc1cn([C@H]2C[C@H](N=[N+]=[N-])[C@@H](CO)O2)c(=O)[nH]c1=O [Zidovudine],0.581 (active)
3,COc1ccccc1OCC(O)CN1CCN(CC(=O)Nc2c(C)cccc2C)CC1 (centres undefined) [Ranolazine],1.03
4,CCCNCC(O)COc1ccccc1C(=O)CCc1ccccc1 (centres undefined) [Propafenone hydrochloride],1.01
5,NS(=O)(=O)c1cc2c(cc1Cl)NC(C(Cl)Cl)NS2(=O)=O (centres undefined) [Trichlormethiazide],1.01
6,CCN(CC)C(=O)c1ccc(O)c(OC)c1 [Ethamivan],1.03
7,N=C(N)NC(=O)Cc1c(Cl)cccc1Cl [Guanfacine hydrochloride],1.01
8,CNCCCN1c2ccccc2CCc2ccccc21 [Desipramine hydrochloride],0.979
9,CCOC(=O)C1=C(C)NC(C)=C(C(=O)OCC)C1c1ccccc1/C=C/C(=O)OC(C)(C)C [Lacidipine],1.01
10,CNc1ncnc2c1ncn2[C@@H]1O[C@H](CO)[C@@H](O)[C@H]1O [N6-methyladenosine],1.01
11,CCOC(=O)n1ccn(C)c1=S [Carbimazole],0.99
12,COc1cc(-c2ccc(=O)[nH]n2)ccc1OC(F)F [Zardaverine],1.02
13,CCN(CC)CCOC(=O)C1(c2ccc([N+](=O)[O-])cc2)CCCC1 [Nitrocaramiphen hydrochloride],1.01
14,CC[C@@]1(O)C(=O)OCc2c1cc1n(c2=O)Cc2cc3c(CN(C)C)c(O)ccc3nc2-1 [Topotecan],0.984
15,Cc1ccc(C(=O)c2ccc(CC(=O)O)n2C)cc1 [Tolmetin sodium salt dihydrate],1.07
16,Cc1c(N)c(=O)n(-c2ccccc2)n1C [Ampyrone],1
17,CCCc1cc(=O)[nH]c(=S)[nH]1 [Propylthiouracil],0.991
18,O=C1NCCN1c1ncc([N+](=O)[O-])s1 [Niridazole],0.392 (active)
19,CC(=O)OCC1=C(C(=O)O)N2C(=O)[C@@H](NC(=O)Cc3cccs3)[C@H]2SC1 [Cephalothin sodium salt],0.0326 (active)
20,CCn1cc(C(=O)O)c(=O)c2cc(F)c(N3CCNC(C)C3)c(F)c21 (centres undefined) [Lomefloxacin hydrochloride],0.04 (active)

row,Compound,growth AUC normalised to DMSO control
1,CO[C@@]1(NC(=O)C(C(=O)O)c2ccc(O)cc2)C(=O)N2C(C(=O)O)=C(CSc3nnnn3C)CO[C@@H]21 (some centres undefined) [Moxalactam disodium salt],0.076 (active)
2,CCOC(=O)OC(C)OC(=O)[C@@H]1N2C(=O)[C@@H](NC(=O)[C@H](N)c3ccccc3)[C@H]2SC1(C)C (some centres undefined) [Bacampicillin hydrochloride],0.0618 (active)
3,C=C1C[C@H]2[C@@H]3C=C(C)C4=CC(=O)CC[C@]4(C)[C@H]3CC[C@]2(C)[C@@]1(OC(C)=O)C(C)=O [Melengestrol acetate],1.06
4,CCN(CC)CCNC(=O)c1cc(Br)c(N)cc1OC [Bromopride],1.03
5,Nc1ccc(S(=O)(=O)Nc2ncccn2)cc1 [Sulfadiazine],1.01
6,CCN(CC)C(C)CN1c2ccccc2Sc2ccccc21 (centres undefined) [Ethopropazine hydrochloride],0.963
7,OCCN1CCN(CCCN2c3ccccc3Sc3ccc(Cl)cc32)CC1 [Perphenazine],0.924
8,NCCNCCNCCNCCN [Tetraethylenepentamine pentahydrochloride],0.971
9,CCC[C@@H]1C[C@@H](C(=O)N[C@@H]([C@H]2O[C@H](SC)[C@H](O)[C@@H](O)[C@H]2O)[C@H](C)Cl)N(C)C1 [Clindamycin hydrochloride],0.0463 (active)
10,O=C(O)/C=C/c1ccc(Cn2ccnc2)cc1 [Ozagrel hydrochloride],1.03
11,CN(C)CCOC1=Cc2ccccc2Sc2ccc(Cl)cc21 [Zotepine],0.891
12,CO/N=C(\C(=O)N[C@@H]1C(=O)N2C(C(=O)O)=C(COC(C)=O)CS[C@H]12)c1csc(N)n1 [Cefotaxime sodium salt],0.0499 (active)
13,CC1CCc2cc(F)cc3c(=O)c(C(=O)O)cn1c23 (centres undefined) [Flumequine],0.066 (active)
14,CC/C(=C(/CC)c1ccc(O)cc1)c1ccc(O)cc1 [Diethylstilbestrol],1.01
15,CC1CNc2c(cccc2S(=O)(=O)N[C@@H](CCCNC(=N)N)C(=O)N2CC[C@@H](C)C[C@@H]2C(=O)O)C1 (some centres undefined) [Argatroban],1.04
16,C#C[C@]1(OC(C)=O)CC[C@H]2[C@@H]3CCC4=CC(=NO)CC[C@@H]4[C@H]3CC[C@@]21CC (mixture of isomers) [Norgestimate],0.908
17,CCC1(c2ccccc2)C(=O)NCNC1=O [Primidone],0.953
18,C=CC1=C(C(=O)O)N2C(=O)[C@@H](NC(=O)/C(=N\OCC(=O)O)c3csc(N)n3)[C@H]2SC1 [Cefixime],0.0416 (active)
19,CCCc1cc(C(N)=S)ccn1 [Prothionamide],1.04
